What was measured:
Experiment in all cases: HT-SELEX; SELEX buffer: 10.4 mM Tris-HCl pH 7.5, 51.4 mM NaCl, 1.4 mM MgCl2, 4% glycerol, 100 uM EGTA, 0.7 mM DTT, 3.7 ug/ml poly-dI-dC, 1.4 uM ZnSO4; room temperature (2); high values mean tight binding
Settings in all cases: protein: recombinant; dsDNA, one strand shown
[1] = molecular target: BARHL2 DBD ctrl (unmutated, SELEX) (human, UniProt Q9NY43 227-293)
[2] = molecular target: BARHL2 DBD T278I/T285N (HMX3) (human, UniProt Q9NY43 227-293, T278I;T285N)
BARHL2 DBD T278V (EMX1) = BARHL2 DBD T278V (EMX1) (human, UniProt Q9NY43 227-293, T278V)
[3] = molecular target: BARHL2 DBD T278I (NKX1.2) (human, UniProt Q9NY43 227-293, T278I)
BARHL2 DBD T285M (NANOG) = BARHL2 DBD T285M (NANOG) (human, UniProt Q9NY43 227-293, T285M)
[4] = molecular target: BARHL2 DBD T278N/T285I (PBX1) (human, UniProt Q9NY43 227-293, T278N;T285I)
[5] = molecular target: BARHL2 DBD T278V/T285A (ALX4) (human, UniProt Q9NY43 227-293, T278V;T285A)
[6] = molecular target: BARHL2 DBD T278I/T285M (HOXA3) (human, UniProt Q9NY43 227-293, T278I;T285M)
[7] = molecular target: BARHL2 DBD T278V/T285M (MEOX2) (human, UniProt Q9NY43 227-293, T278V;T285M)
[8] = molecular target: BARHL2 DBD T278I/T285A (CDX1) (human, UniProt Q9NY43 227-293, T278I;T285A)
[9] = molecular target: BARHL2 DBD T278I/T285S (DLX1) (human, UniProt Q9NY43 227-293, T278I;T285S)
[10] = molecular target: BARHL2 DBD T278N/T285Q (SIX6) (human, UniProt Q9NY43 227-293, T278N;T285Q)
BARHL2 DBD T285A (LBX1) = BARHL2 DBD T285A (LBX1) (human, UniProt Q9NY43 227-293, T285A)
[11] = molecular target: BARHL2 DBD T278N/T285R (PKNOX1) (human, UniProt Q9NY43 227-293, T278N;T285R)
[12] = molecular target: BARHL2 DBD T278I/T285V (HOXB13) (human, UniProt Q9NY43 227-293, T278I;T285V)
Sequence of BARHL2 DBD T278I/T285V (HOXB13) (Q9NY43 227-293 T278I/T285V): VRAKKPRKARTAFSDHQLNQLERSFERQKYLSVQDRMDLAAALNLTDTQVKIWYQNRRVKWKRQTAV

Sequence of BARHL2 DBD T278N/T285Q (SIX6) (Q9NY43 227-293 T278N/T285Q): as the sequence (Q9NY43 227-293 T278I/T285V) above, with I52N, V59Q counted along it
Sequence of BARHL2 DBD T278V/T285M (MEOX2) (Q9NY43 227-293 T278V/T285M): as the sequence (Q9NY43 227-293 T278I/T285V) above, with I52V, V59M counted along it
Sequence of BARHL2 DBD T278V (EMX1) (Q9NY43 227-293 T278V): as the sequence (Q9NY43 227-293 T278I/T285V) above, with I52V, V59T counted along it
Sequence of BARHL2 DBD T278I/T285S (DLX1) (Q9NY43 227-293 T278I/T285S): as the sequence (Q9NY43 227-293 T278I/T285V) above, with V59S counted along it
Sequence of BARHL2 DBD T285A (LBX1) (Q9NY43 227-293 T285A): as the sequence (Q9NY43 227-293 T278I/T285V) above, with I52T, V59A counted along it
Sequence of BARHL2 DBD T278N/T285I (PBX1) (Q9NY43 227-293 T278N/T285I): as the sequence (Q9NY43 227-293 T278I/T285V) above, with I52N, V59I counted along it
Sequence of BARHL2 DBD T278I/T285M (HOXA3) (Q9NY43 227-293 T278I/T285M): as the sequence (Q9NY43 227-293 T278I/T285V) above, with V59M counted along it
Sequence of BARHL2 DBD T285M (NANOG) (Q9NY43 227-293 T285M): as the sequence (Q9NY43 227-293 T278I/T285V) above, with I52T, V59M counted along it
Sequence of BARHL2 DBD T278I (NKX1.2) (Q9NY43 227-293 T278I): as the sequence (Q9NY43 227-293 T278I/T285V) above, with V59T counted along it
Sequence of BARHL2 DBD T278N/T285R (PKNOX1) (Q9NY43 227-293 T278N/T285R): as the sequence (Q9NY43 227-293 T278I/T285V) above, with I52N, V59R counted along it
Sequence of BARHL2 DBD T278V/T285A (ALX4) (Q9NY43 227-293 T278V/T285A): as the sequence (Q9NY43 227-293 T278I/T285V) above, with I52V, V59A counted along it
Sequence of BARHL2 DBD T278I/T285A (CDX1) (Q9NY43 227-293 T278I/T285A): as the sequence (Q9NY43 227-293 T278I/T285V) above, with V59A counted along it
Sequence of BARHL2 DBD ctrl (unmutated, SELEX) (Q9NY43 227-293, stated change not applied): as the sequence (Q9NY43 227-293 T278I/T285V) above, with I52T, V59T counted along it
Sequence of BARHL2 DBD T278I/T285N (HMX3) (Q9NY43 227-293 T278I/T285N): as the sequence (Q9NY43 227-293 T278I/T285V) above, with V59N counted along it

| Sequence | binding signal [1] | binding signal [2] | binding signal (BARHL2 DBD T278V (EMX1)) | binding signal [3] | binding signal (BARHL2 DBD T285M (NANOG)) | binding signal [4] | binding signal [5] | binding signal [6] | binding signal [7] | binding signal [8] | binding signal [9] | binding signal [10] | binding signal (BARHL2 DBD T285A (LBX1)) | binding signal [11] | binding signal [12] |
| --- | --- | --- | --- | --- | --- | --- | --- | --- | --- | --- | --- | --- | --- | --- | --- |
| TAACCG | 2.1 fold enrichment | 2 fold enrichment | 1.6 fold enrichment | 1.5 fold enrichment | 2.3 fold enrichment | 3.7 fold enrichment | 1.9 fold enrichment | 1.5 fold enrichment | 1.5 fold enrichment | 1.9 fold enrichment | 1.7 fold enrichment | 4.1 fold enrichment | 3.5 fold enrichment | 4.9 fold enrichment | – |
| TAATCG | 9.7 fold enrichment | 12.6 fold enrichment | 8 fold enrichment | 9.4 fold enrichment | 7.6 fold enrichment | 8.1 fold enrichment | 5.1 fold enrichment | 11.4 fold enrichment | 8.5 fold enrichment | 9.9 fold enrichment | 10.9 fold enrichment | 6.7 fold enrichment | 9 fold enrichment | 2.6 fold enrichment | 5.9 fold enrichment |
| TAAACG | 28 fold enrichment | 4 fold enrichment | 7.8 fold enrichment | 6.6 fold enrichment | 3.8 fold enrichment | 2.8 fold enrichment | 3.3 fold enrichment | 2.5 fold enrichment | 3.1 fold enrichment | 3.7 fold enrichment | 4.7 fold enrichment | 2.4 fold enrichment | 6.3 fold enrichment | 1.6 fold enrichment | 2.4 fold enrichment |
| TAAGCG | 3 fold enrichment | 2.4 fold enrichment | 3.2 fold enrichment | 2.4 fold enrichment | 3.6 fold enrichment | 1.4 fold enrichment | 1.9 fold enrichment | 2.4 fold enrichment | 2.7 fold enrichment | 1.8 fold enrichment | 1.9 fold enrichment | 1.6 fold enrichment | 2.9 fold enrichment | – | – |

— PMC11996681, “Interfacial water confers transcription factors with dinucleotide specificity”
